# The source made the active and inactive calls. Rule for the calls: active = hit-call score of the fitted dose curve at least 0.9, where 1 is the maximum; inactive = score below 0.9.
# Assays:
# [1] = ATG_ERE_CIS: Attagene CIS-FACTORIAL HepG2 Assay for Estrogen Response Element (ERE) (AID 2282940); settings: HepG2 ERE cis-reporter, Attagene RNA transcript; actives raise or lower the signal
# Method in brief: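 HepG2 cells transiently transfected with cis-promoter-driven multiplexed reporter transcription units report endogenous TF activity. After 24 h compound exposure, reporter mRNA is quantified by RT-PCR with capillary electrophoresis fluorescence; bidirectional fitting versus DMSO baseline.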
# [2] = ATG_Ets_CIS: Attagene CIS-FACTORIAL HepG2 Assay for human Erythroblast Transformation Specific (ETS) (AID 2282941); settings: HepG2 ETS cis-reporter transcription, actives raise or lower the signal
# Method in brief: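 HepG2 cells transfected with multiple cis-regulated reporter units measuring endogenous ETS-driven transcription, 24 h after dosing. Reporter mRNA quantified by RT-PCR with capillary electrophoresis; bidirectional fit relative to DMSO.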
# [3] = biological target: Hepatocyte nuclear factor 3-beta (Homo sapiens) (UniProt Q9Y261); test: ATG_FoxA2_CIS: Attagene CIS-FACTORIAL HepG2 Assay for human Forkhead box A2 (FOXA2) (AID 2282942); settings: HepG2 cis-reporter transcription factor activity, 24 h; actives raise or lower the signal
# Method in brief: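 Endogenous transcription factor activity is captured via cis-element-driven reporter transcripts in transfected HepG2. Total RNA taken at 24 h post-dosing; labelled RT-PCR products resolved by capillary electrophoresis. Gain or loss fitted versus DMSO.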
# [4] = ATG_FoxO_CIS: Attagene CIS-FACTORIAL HepG2 Assay for human Forkhead box O (FoxO) (AID 2282943); settings: HepG2 Attagene cis-reporter, FoxO element, mRNA; actives raise or lower the signal
# Method in brief: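 Human hepatoma HepG2 cells carry transiently introduced reporter transcription units controlled by cis promoter elements. Chemical treatment lasted 24 h, and mRNA signal was compared with DMSO.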
# [5] = ATG_GATA_CIS: Attagene CIS-FACTORIAL HepG2 Assay for human GATA Binding Protein (AID 2282944); settings: HepG2 GATA cis-element reporter, Attagene multiplex mRNA; actives raise or lower the signal
# Method in brief: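 HepG2 cells transiently transfected with multiplexed cis-element reporter units reflecting endogenous transcription factor activity; reporter mRNA measured after 24 h dosing by RT-PCR, 6-FAM labeling, HpaI digestion and capillary electrophoresis. Bidirectional fitting versus DMSO baseline.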
# [6] = ATG_GLI_CIS: Attagene CIS-FACTORIAL HepG2 Assay for human Zinc Finger Protein GLI1 (AID 2282945); settings: HepG2, Attagene cis-factorial reporter mRNA, GLI element; actives raise or lower the signal
# Method in brief: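 Bidirectional curve fits relative to DMSO, using reporter mRNA levels from RT-PCR plus capillary electrophoresis. Cells were HepG2 transiently carrying cis-regulated reporter constructs, harvested 24 h after dosing.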
# [7] = ATG_GRE_CIS: Attagene CIS-FACTORIAL HepG2 Assay for human Glucocorticoid Response Elements (GRE) (AID 2282947); settings: HepG2 GRE cis-reporter, Attagene multiplex mRNA; actives raise or lower the signal
# Method in brief: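 Assay uses human hepatoma HepG2 cells transfected with cis-promoter reporter units, exposed 24 h. mRNA from reporters detected by RT-PCR plus capillary electrophoresis; DMSO serves as negative control and baseline.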
# [8] = ATG_ISRE_CIS: Attagene CIS-FACTORIAL HepG2 Assay for human Interferon Regulatory Factor 1 (IRF1) binding to an Interferon-Stimulated Response Element (ISRE) (AID 2282948); settings: HepG2 ISRE cis-reporter (Attagene), mRNA transcription readout; actives raise or lower the signal
# Method in brief: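 Transiently transfected HepG2 cells carrying cis-element reporter units, dosed 24 hours. Reporter mRNA quantified by RT-PCR, fluorescent primer extension, HpaI digestion and capillary electrophoresis. Bidirectional fitting relative to DMSO.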
# [9] = ATG_M_32_CIS: Attagene CIS-FACTORIAL HepG2 Assay for M32 Transcription Factor (Internal Marker) (AID 2282949); settings: HepG2 Attagene cis-factorial M32 reporter, mRNA; actives raise or lower the signal;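 note: background control marker of the multiplexed CIS panel rather than a real target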
# Method in brief: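 Following 24 h chemical exposure of HepG2 cells transiently expressing cis-promoter reporter constructs, reporter transcript levels were determined by RT-PCR with fluorescent labelling and capillary electrophoresis, then fitted bidirectionally against DMSO.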
# [10] = ATG_M_06_CIS: Attagene CIS-FACTORIAL HepG2 Assay for M06 Transcription Factor (Internal Marker) (AID 2282950); settings: HepG2 Attagene CIS-FACTORIAL M06 internal marker reporter; actives raise or lower the signal
# Method in brief: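 HepG2 cells transiently transfected with cis-regulated multiple reporter transcription units were exposed to chemical for 24 h; reporter mRNA was quantified by RT-PCR, 6-FAM primer labelling, HpaI digestion and capillary electrophoresis, fitted bidirectionally against DMSO.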
# [11] = biological target: Hypoxia-inducible factor 1-alpha (Homo sapiens) (UniProt Q16665); test: ATG_HIF1a_CIS: Attagene CIS-FACTORIAL HepG2 Assay for human Hypoxia Inducible Factor 1 (HIF1A) (AID 2282951); settings: HepG2 Attagene cis-factorial HIF1a reporter transcription; actives raise or lower the signal
# Method in brief: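 Activity is fitted in both directions relative to DMSO. Reporter transcripts are read by RT-PCR, fluorescent primer extension and capillary electrophoresis after 24 h chemical treatment. The cells are HepG2 carrying transiently transfected cis-element-driven reporter units responding to endogenous factors.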
# [12] = biological target: Hepatocyte nuclear factor 6 (Homo sapiens) (UniProt Q9UBC0); test: ATG_HNF6_CIS: Attagene CIS-FACTORIAL HepG2 Assay for human Hepatocyte Nuclear Factor 6 (HNF6) (AID 2282952); settings: HepG2 Attagene cis-factorial HNF6 reporter transcription; actives raise or lower the signal
# Method in brief: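 Transiently transfected HepG2 cells expressing cis-regulated reporter transcription units were exposed to chemical for 24 h in a 24-well format. Reporter transcript abundance was determined by fluorescence capillary electrophoresis.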
# [13] = biological target: Heat shock factor protein 1 (Homo sapiens) (UniProt Q00613); test: ATG_HSE_CIS: Attagene CIS-FACTORIAL HepG2 Assay for human Heat Shock Transcription Factor 1 (HSE) (AID 2282953); settings: HepG2 HSE cis-reporter, Attagene RNA transcription; actives raise or lower the signal
# Method in brief: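 HepG2 cells transiently transfected with multiple reporter transcription units under cis-regulatory promoter control, measuring endogenous transcription factor activity. After 24 h chemical exposure, reporter mRNA quantified by RT-PCR, fluorescent labelling, HpaI digestion and capillary electrophoresis; bidirectional fit versus DMSO.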
# [14] = ATG_MRE_CIS: Attagene CIS-FACTORIAL HepG2 Assay for human Metal Responsive Element (MRE) (AID 2282954); settings: HepG2 MRE cis-reporter transcription, Attagene multiplex; actives raise or lower the signal
# Method in brief: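 After a 24 h chemical exposure, transiently transfected HepG2 cells yield RNA whose reporter sequences are amplified, FAM-labelled and sized by capillary electrophoresis. Curves are fitted bidirectionally relative to DMSO.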
# [15] = ATG_PBREM_CIS: Attagene CIS-FACTORIAL HepG2 Assay for human Phenobarbital-responsive Enhancer Module (PBREM) (AID 2282955); settings: HepG2 PBREM cis-reporter, Attagene multiplexed transcription; actives raise or lower the signal
# Method in brief: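 Endogenous transcription factor activity was read from reporter transcripts in transiently transfected human HepG2 liver cells after 24 h dosing. RT-PCR products were fluorescently labelled, HpaI-cut and sized by capillary electrophoresis; activity fitted bidirectionally against DMSO baseline.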
# [16] = biological target: Paired box protein Pax-6 (Homo sapiens) (UniProt P26367); test: ATG_Pax6_CIS: Attagene CIS-FACTORIAL HepG2 Assay for human Paired Box 6 (PAX6) (AID 2282956); settings: HepG2 CIS-FACTORIAL PAX6 reporter transcription, RNA readout; actives raise or lower the signal
# Method in brief: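 HepG2 cells transiently transfected with cis-promoter-driven multiplexed reporter units sensing endogenous transcription factor activity; 24 h chemical exposure. Reporter mRNA quantified by RT-PCR, 6-FAM labelling, HpaI digestion and capillary electrophoresis; bidirectional fit versus DMSO baseline.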
# [17] = ATG_PXRE_CIS: Attagene CIS-FACTORIAL HepG2 Assay for human Pregnane X Receptor Element (PXRE) (AID 2282957); settings: HepG2 Attagene CIS-FACTORIAL PXRE reporter, mRNA; actives raise or lower the signal
# Method in brief: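 Cis-element reporter mRNA in human hepatoma HepG2 cells is measured 24 h post-dosing by RT-PCR, primer-extension labeling and capillary electrophoresis; gain or loss of signal is fitted relative to DMSO.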
# [18] = ATG_PPRE_CIS: Attagene CIS-FACTORIAL HepG2 Assay for human Peroxisome Proliferator-activated Response Element (PPRE) (AID 2282958); settings: HepG2 PPRE cis-element reporter, Attagene transcription factor profiling; actives raise or lower the signal
# Method in brief: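 Endogenous PPRE-driven transcription is measured in HepG2 cells carrying transfected multi-reporter constructs. Reporter transcripts are quantified by RT-PCR, HpaI digestion and capillary electrophoresis 24 h after dosing. DMSO baseline, bidirectional fit.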
# [19] = ATG_RORE_CIS: Attagene CIS-FACTORIAL HepG2 Assay for human RAR-related Orphan Receptor Element (RORE) (AID 2282959); settings: HepG2 Attagene cis-factorial RORE reporter, mRNA; actives raise or lower the signal
# Method in brief: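 RORE reporter transcripts reflecting endogenous factor activity were read after 24 h compound exposure of transfected HepG2 cells, using reverse transcription, PCR, fluorescent labelling and capillary electrophoresis sizing. Gain or loss fitted against DMSO.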
# [20] = biological target: Bile acid receptor (Homo sapiens) (UniProt Q96RI1); test: ATG_IR1_CIS: Attagene CIS-FACTORIAL HepG2 Assay for human Nuclear Receptor Subfamily 1 Group H Member 4 (NR1H4), IR1 submotif (AID 2282946); settings: IR1 reporter transcription, actives raise or lower the signal
# Method in brief: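 Cells (human HepG2) carry transiently transfected cis-promoter reporter transcription units. Compounds are incubated 24 h, total RNA is reverse-transcribed and amplified, and labelled fragments are resolved by capillary electrophoresis. Curves use DMSO as baseline.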
# Sequence of Heat shock factor protein 1 (Homo sapiens) (Q00613 whole entry, looked up): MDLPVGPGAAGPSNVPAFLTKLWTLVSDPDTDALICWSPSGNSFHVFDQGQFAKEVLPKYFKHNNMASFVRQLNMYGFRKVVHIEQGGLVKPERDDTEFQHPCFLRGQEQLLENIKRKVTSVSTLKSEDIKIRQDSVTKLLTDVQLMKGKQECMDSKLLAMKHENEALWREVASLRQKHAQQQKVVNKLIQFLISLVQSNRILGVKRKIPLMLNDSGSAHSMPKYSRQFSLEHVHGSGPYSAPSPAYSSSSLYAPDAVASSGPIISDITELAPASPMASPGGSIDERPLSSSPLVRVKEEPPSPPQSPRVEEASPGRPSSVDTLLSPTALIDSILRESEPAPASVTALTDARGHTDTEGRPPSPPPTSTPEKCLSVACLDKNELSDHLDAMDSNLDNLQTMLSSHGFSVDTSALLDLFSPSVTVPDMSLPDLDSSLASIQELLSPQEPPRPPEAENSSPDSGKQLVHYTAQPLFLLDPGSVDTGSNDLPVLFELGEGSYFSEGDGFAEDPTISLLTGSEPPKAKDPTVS
# Sequence of Hepatocyte nuclear factor 6 (Homo sapiens) (Q9UBC0 whole entry, looked up): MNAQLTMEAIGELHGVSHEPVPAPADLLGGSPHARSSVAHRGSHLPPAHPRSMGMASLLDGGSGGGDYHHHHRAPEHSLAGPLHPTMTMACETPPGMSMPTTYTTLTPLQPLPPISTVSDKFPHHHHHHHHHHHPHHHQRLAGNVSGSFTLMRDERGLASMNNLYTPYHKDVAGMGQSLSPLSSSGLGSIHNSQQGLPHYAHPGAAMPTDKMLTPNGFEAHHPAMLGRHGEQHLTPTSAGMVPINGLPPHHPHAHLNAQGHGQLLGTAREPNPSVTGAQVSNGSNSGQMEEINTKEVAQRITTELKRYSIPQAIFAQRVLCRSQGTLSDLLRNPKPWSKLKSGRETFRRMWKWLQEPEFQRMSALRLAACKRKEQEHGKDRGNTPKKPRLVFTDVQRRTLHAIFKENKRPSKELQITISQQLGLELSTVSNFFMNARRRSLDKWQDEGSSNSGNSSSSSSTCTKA
# Sequence of Hypoxia-inducible factor 1-alpha (Homo sapiens) (Q16665 whole entry, looked up): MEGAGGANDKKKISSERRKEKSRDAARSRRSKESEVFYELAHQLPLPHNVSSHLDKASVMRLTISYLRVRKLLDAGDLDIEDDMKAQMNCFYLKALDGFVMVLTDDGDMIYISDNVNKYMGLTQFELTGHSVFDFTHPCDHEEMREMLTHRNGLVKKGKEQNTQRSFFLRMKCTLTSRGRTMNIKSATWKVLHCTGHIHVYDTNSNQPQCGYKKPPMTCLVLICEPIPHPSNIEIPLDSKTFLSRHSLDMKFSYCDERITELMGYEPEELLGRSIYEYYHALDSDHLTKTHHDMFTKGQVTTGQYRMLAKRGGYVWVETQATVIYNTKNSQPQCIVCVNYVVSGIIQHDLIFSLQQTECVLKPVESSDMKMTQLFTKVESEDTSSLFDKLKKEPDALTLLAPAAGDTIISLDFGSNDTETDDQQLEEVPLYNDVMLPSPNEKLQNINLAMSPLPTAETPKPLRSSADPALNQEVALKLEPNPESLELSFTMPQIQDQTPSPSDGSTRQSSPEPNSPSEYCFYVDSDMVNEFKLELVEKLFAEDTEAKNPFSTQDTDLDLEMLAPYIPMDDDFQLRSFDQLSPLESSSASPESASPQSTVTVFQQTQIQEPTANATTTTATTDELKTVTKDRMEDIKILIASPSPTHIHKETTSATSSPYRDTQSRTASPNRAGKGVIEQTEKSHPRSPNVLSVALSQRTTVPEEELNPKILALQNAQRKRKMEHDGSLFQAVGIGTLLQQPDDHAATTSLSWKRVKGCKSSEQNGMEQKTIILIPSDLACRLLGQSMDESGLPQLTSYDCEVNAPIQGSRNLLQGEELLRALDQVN
# Sequence of Paired box protein Pax-6 (Homo sapiens) (P26367 whole entry, looked up): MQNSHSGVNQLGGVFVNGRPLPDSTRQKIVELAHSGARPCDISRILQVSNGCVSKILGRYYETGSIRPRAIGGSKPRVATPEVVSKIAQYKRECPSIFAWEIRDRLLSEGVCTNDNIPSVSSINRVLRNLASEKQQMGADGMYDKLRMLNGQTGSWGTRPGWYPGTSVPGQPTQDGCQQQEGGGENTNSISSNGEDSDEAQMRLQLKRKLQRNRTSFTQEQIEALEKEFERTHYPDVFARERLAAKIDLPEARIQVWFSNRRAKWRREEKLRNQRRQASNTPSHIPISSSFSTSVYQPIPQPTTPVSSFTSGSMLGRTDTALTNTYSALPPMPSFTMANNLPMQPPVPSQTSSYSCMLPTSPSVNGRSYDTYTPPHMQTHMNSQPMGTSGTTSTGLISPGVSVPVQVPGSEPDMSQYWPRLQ
# Sequence of Hepatocyte nuclear factor 3-beta (Homo sapiens) (Q9Y261 whole entry, looked up): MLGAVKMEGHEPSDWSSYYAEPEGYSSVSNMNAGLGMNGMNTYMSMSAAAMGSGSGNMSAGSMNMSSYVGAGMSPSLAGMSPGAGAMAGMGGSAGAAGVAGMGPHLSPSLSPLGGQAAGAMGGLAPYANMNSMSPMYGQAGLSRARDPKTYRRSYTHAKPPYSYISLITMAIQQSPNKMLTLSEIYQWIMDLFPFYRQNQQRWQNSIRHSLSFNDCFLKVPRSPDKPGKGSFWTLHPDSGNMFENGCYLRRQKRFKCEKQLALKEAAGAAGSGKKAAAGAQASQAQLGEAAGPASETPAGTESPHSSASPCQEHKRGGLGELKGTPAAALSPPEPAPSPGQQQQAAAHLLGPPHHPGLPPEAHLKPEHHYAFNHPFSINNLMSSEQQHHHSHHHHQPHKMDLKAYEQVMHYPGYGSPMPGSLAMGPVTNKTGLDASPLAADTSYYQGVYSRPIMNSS
# Sequence of Bile acid receptor (Homo sapiens) (Q96RI1 whole entry, looked up, the tested form may be a part): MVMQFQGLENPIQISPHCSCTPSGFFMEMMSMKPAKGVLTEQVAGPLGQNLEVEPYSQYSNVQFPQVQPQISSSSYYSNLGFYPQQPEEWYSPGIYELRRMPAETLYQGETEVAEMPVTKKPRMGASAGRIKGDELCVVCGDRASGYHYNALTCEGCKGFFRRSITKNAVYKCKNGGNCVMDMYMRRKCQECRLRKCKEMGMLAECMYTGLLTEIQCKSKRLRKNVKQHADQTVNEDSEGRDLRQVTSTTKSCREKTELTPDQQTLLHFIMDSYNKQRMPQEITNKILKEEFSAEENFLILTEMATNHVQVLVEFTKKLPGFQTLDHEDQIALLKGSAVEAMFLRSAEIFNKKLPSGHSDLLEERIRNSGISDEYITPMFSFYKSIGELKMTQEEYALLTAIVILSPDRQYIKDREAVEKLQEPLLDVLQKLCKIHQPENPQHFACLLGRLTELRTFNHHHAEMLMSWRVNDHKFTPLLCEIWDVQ
compound,measurement,setting,value
O=S(=O)(Oc1ccc(Cl)cc1)c1ccc(Cl)cc1,outcome,[1],inactive
same,outcome,[2],inactive
same,outcome,[3],inactive
same,outcome,[4],inactive
same,outcome,[5],inactive
same,outcome,[6],inactive
same,outcome,[7],inactive
same,outcome,[8],inactive
same,outcome,[9],inactive
same,outcome,[10],inactive
same,outcome,[11],inactive
same,outcome,[12],inactive
same,outcome,[13],inactive
same,AC50,[14],53.3 µM (active)
same,AC50,[15],10.8 µM (active)
same,outcome,[16],inactive
same,AC50,[17],5.87 µM (active)
same,outcome,[18],inactive
same,outcome,[19],inactive
O=[N+]([O-])c1ccc(Cl)c([N+](=O)[O-])c1,outcome,[1],inactive
same,outcome,[2],inactive
same,outcome,[3],inactive
same,outcome,[4],inactive
same,outcome,[5],inactive
same,outcome,[6],inactive
same,outcome,[7],inactive
same,outcome,[8],inactive
same,outcome,[9],inactive
same,outcome,[10],inactive
same,outcome,[11],inactive
same,outcome,[12],inactive
same,AC50,[13],6.97 µM (active)
same,outcome,[14],inactive
same,outcome,[15],inactive
same,outcome,[16],inactive
same,outcome,[17],inactive
same,outcome,[18],inactive
same,outcome,[19],inactive
O=C(Nc1ccc(Br)cc1)c1cc(Br)cc(Br)c1O,outcome,[1],inactive
same,AC50,[2],4.61 µM (active)
same,outcome,[3],inactive
same,outcome,[4],inactive
same,outcome,[5],inactive
same,AC50,[6],168 µM (active)
same,AC50,[20],72.3 µM (active)
same,outcome,[7],inactive
same,outcome,[8],inactive
same,outcome,[9],inactive
same,outcome,[11],inactive
same,outcome,[12],inactive
same,AC50,[13],132 µM (active)
same,AC50,[14],13.3 µM (active)
same,AC50,[16],93.2 µM (active)
same,AC50,[17],3.75 µM (active)
same,AC50,[18],5.26 µM (active)
same,outcome,[19],inactive
